Our source for the activity change values is PubChem BioAssay AID651724 (National Center for Advancing Translational Sciences (NCATS), 2012).

The campaign covered roughly 340,000 compounds. About 1,700 (0.5%) were called active. About 2% were inconclusive and are not listed. This is one part of a sample in which actives are shown more often than they occur. Cut-off read from the data, not from the text of the source: active = activity change below about -65%; inconclusive = mostly about -30% to -63%; inactive = weaker than that.
% is set by controls: 0 for no effect and ±100 for the full control effect.

In the test the test system is CtBP / adenovirus E1A interaction (AlphaScreen). In words: qHTS Assay for Inhibitors of the CtBP/E1A Interaction. The note with it: AlphaScreen GST-E1A/His-CtBP binding, 1536-well; active compounds read low. In a few lines: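 In 5 uL wells, 23 nL compound meets equimolar GST-E1A and His-CtBP (5X stock 125 nM each) for 2 h, 37 °C. Beads (5X, 50 ug/mL) then 1 h, 37 °C, dark.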
Consider `COc1ccc2ccccc2c1/C=N/NC(=O)c1cc(C)[nH]n1`, for which the activity change is -8.94% (inactive).

Regarding `NC(c1csc(NC(=O)Nc2ccccc2Oc2ccccc2)n1)c1ccccc1Cl` (stereo unspecified), the activity change is -22.8% (inactive). The figure for `CC1(C(=O)NCc2ccc3c(c2)OCO3)CCN1C(=O)Cc1cccc2ccccc12` (stereo unspecified) is -3.05% (inactive); for `COc1ccc(C(=O)N2CCCCC2c2cc(C(=O)Nc3ccc(F)c(Cl)c3)no2)cc1` (stereo unspecified) it is -5.81% (inactive).

In the case of `CN(C(=O)CN1CCN(c2cc(-c3ccc(OCc4ccccc4)cc3)ncn2)CC1)c1ccccc1`, the activity change is 0.325% (inactive). Next, `Cc1ccc(NC(=O)CSc2nn3c(=O)c(C)nnc3s2)cc1Cl`: -85.4% (active).

Regarding `O=[N+]([O-])c1cccc(S(=O)(=O)NCc2ccccn2)c1`, the activity change was 1.03% (inactive).

On to `CC(C)NC(=O)C1(C)CCCCCN1C(=O)c1ccc(-c2ccccc2)cc1` (stereo unspecified), for which the activity change was -11.1% (inactive). The figure for `COc1cc(/C=N/NC(=O)CNC(=O)c2ccncc2)ccc1OC(C)=O` is -2.8% (inactive); for `CCCCn1nnnc1C(c1cc2ccccc2o1)N(C)Cc1ccc(Cl)c(Cl)c1` (stereo unspecified) it is 13.3% (inactive). Next, `C=CCOCCN(C)C1=NS(=O)(=O)c2ccccc21`: 0.314% (inactive); `Cc1nn(Cc2ccc(Cl)cc2)c(Cl)c1/C=N/NC(=O)c1cccnc1`: -0.89% (inactive); `Cc1cc([N+](=O)[O-])c(NC2CCCCC2)c([N+](=O)[O-])c1`: -67.5% (active). For `Cc1ccc(S(=O)(=O)CC(=O)Nc2c(C)n(C)n(-c3ccccc3)c2=O)cc1`, the activity change was -13.1% (inactive). On to `CC(=O)Nc1cc(-c2ccccc2N(C)C)cn2c(-c3ccc(F)c(Cl)c3)cnc12`, for which the activity change was -22.9% (inactive). The figure for `Cc1ccc(C(=O)NC(=S)NCCN2CCOCC2)cc1` is -5.38% (inactive); for `O=C(N/N=C/c1ccccn1)C12CC3CC(CC(C3)C1)C2` it is 1.59% (inactive).

On to `O=C(COc1cc2oc(=O)c3c(c2cc1Cl)CCC3)NCCCN1CCOCC1`, for which the activity change was -65.9% (active). Consider `COc1cccc(NC(=S)NCCCN2CCOCC2)c1`, for which the activity change was 5.66% (inactive). Consider `CCOC(=O)N1CCN(C(c2cccnc2)c2ccc3cccnc3c2O)CC1` (stereo unspecified), for which the activity change is -91.9% (active). On to `O=C(CN1C(=O)C2C3C=CC(C3)C2C1=O)NCCc1ccccc1Cl` (stereo unspecified), for which the activity change is 12.6% (inactive). With `O=C(Nc1ccccc1)/C(=C\c1ccco1)NC(=O)c1ccco1`, the activity change was 0.317% (inactive). For the molecule `O=C(Nc1ccc(Cl)c(C(F)(F)F)c1)C1Cc2c(-c3ccccc3Oc3ccccc3)ccnc2O1` (stereo unspecified), the activity change was -3.42% (inactive).

On to `CCOc1ccc(C(CC(=O)O)NC(=O)Cc2ccccc2)cc1OC` (stereo unspecified), for which the activity change was -13.3% (inactive). Turning to `O=S1(=O)CCN(Cc2ccccc2)CC1`, the activity change is 7.73% (inactive).

Regarding `Cc1cc(O)ccc1-c1cc(C(=O)NCc2cc(C(F)(F)F)cc(C(F)(F)F)c2)[nH]n1`, the activity change was 0.488% (inactive). The figure for `CCCCOCCCNC(=O)C[C@@H]1C[C@@]2(C(=O)OC)CCCCC=C2N(CCC2=CCCCC2)C1=O` is -1.56% (inactive); for `O=C(OCC(=O)N1CCCCCC1)c1ccc(Cl)nc1` it is -1.48% (inactive). Turning to `CCOC(=O)N1CCN(C(c2ccnc3ccccc23)c2nnnn2-c2c(C)cccc2C)CC1` (stereo unspecified), the activity change was 0% (inactive). For the molecule `Cc1ccc(C(=O)Nc2ccc3c(c2)OCO3)cc1S(=O)(=O)N1CCCCC1`, the activity change was -66.6% (active).

With `CC(=O)Nc1cc(-c2ccccc2F)cn2c(-c3cccc(C(F)(F)F)c3)cnc12`, the activity change is -8.33% (inactive). `Cc1cc(C)nc(N/N=C/c2c(CO)cnc(C)c2O)n1`: the activity change was -85.2% (active). As to `CCc1nc2ccc(C(=O)Nc3cccc(OC)c3)cn2c1N(CCC(C)C)CCN(C)C`, the activity change was -9.75% (inactive).

Turning to `Cc1nnc(N/N=C/C2CC=CCC2)[nH]c1=O` (stereo unspecified), the activity change is -19.9% (inactive). Take `Cc1ccc(Nc2cc(C)nc3c(C)ccc([N+](=O)[O-])c23)cc1`: the activity change is -66.7% (active). Next, `CC1CCCC(NC(=O)COC(=O)c2ccccc2C(=O)N(C)C2CCCCC2)C1C` (stereo unspecified): -2.61% (inactive). Turning to `O=C(NCc1ccco1)c1cccn2c(=O)c3c4c(sc3nc12)CCCC4`, the activity change was -12.2% (inactive). For the molecule `CCc1cc(=O)oc2c(C)c(OCC(=O)NCCN3CCOCC3)ccc12`, the activity change is -6.07% (inactive). As for `CCCCNC(=O)C[C@@H]1C[C@@]2(C(=O)OC)CC(C)(C)CC=C2N(Cc2ccco2)C1=O`, the activity change is 2.24% (inactive). For `Cc1ccc2cccc([N+](=O)[O-])c2n1`, the activity change is -11.4% (inactive). As for `Cc1nc2c(OCc3ccc(Cl)cc3Cl)cccn2c1N(C)CC1CC1`, the activity change was -25.5% (inactive).
